# Most compounds without a hit are left out; they make up all but 8.1% or so of the library.
# NOMO-1 viab: STK33 inhibitor candidate reducing NOMO-1 cell viability | inhibition, % (test concentration not listed) | NOMO-1 AML viability, CellTiter-Glo luminescence, 72 h | hit rate 7.5% among 37,000 | AID 2330; in the data active = inhibition above about 80%; inconclusive = no clear call, values can overlap the other calls
# Shh pathway inh: Sonic Hedgehog pathway inhibition. inhibition, % (no concentration beside the values). Shh-LIGHT2 Gli-luciferase reporter, 30 h. hit rate 2.1% among 22,000;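 active = mean inhibition across valid replicates above about 65%, limit read from the data; inconclusive = mean under the limit, yet half or more replicates past it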;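 note: pathway switched on by Shh-conditioned medium diluted 1 in 25 in low serum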
# MITF inh: inhibitors of MITF | TRPM1 promoter luciferase, luminescence, 24 h | inhibition, % (concentration not given with the values) | hit rate 0.28% among 37,000; in the data active = inhibition above about 85%; inconclusive = no clear call, values can overlap the other calls; inactive = below about 68%;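 note: human melanocyte line stably carrying TRPM1 promoter luciferase reporter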
# A number is an active result; n = inactive; u = inconclusive; x = no result shown.
SMILES,NOMO-1 viab,Shh pathway inh,MITF inh
C[C@H](CO)N1C[C@H](C)[C@H](CN(C)Cc2ccc(C(=O)Nc3ccccc3N)cc2)Oc2ccc(NC(=O)Cc3ccccc3)cc2C1=O,103.6,x,n
C[C@H]1CN([C@@H](C)CO)C(=O)c2cc(NC(=O)Nc3cccc4ccccc34)ccc2O[C@H]1CN(C)Cc1ccccc1,n,n,n
C[C@H](CO)N1C[C@H](C)[C@H](CN(C)Cc2ccc(Oc3ccccc3)cc2)Oc2ccc(NC(=O)c3ccncc3)cc2C1=O,n,n,n
C=C1C(=O)O[C@@H]2/C=C(/C)CC/C=C(/C=O)C[C@@H](OC(=O)CC(C)C)C12 (stereo not given in full),x,n,x
COC(=O)C1=COC(OC2OC(CO)C(O)C(O)C2O)C2C1C(O)CC2(C)OC(C)=O (stereo not given),n,n,n
CCc1c(C)sc(NC(=O)c2ccc(Cn3nc(C)c(Cl)c3C)o2)c1C(N)=O,n,x,n
C[C@H]1CN([C@@H](C)CO)C(=O)Cc2cc(NC(=O)Nc3cccc4ccccc34)ccc2O[C@@H]1CN(C)Cc1ccc(Oc2ccccc2)cc1,116.2,n,n
CC1(C)CC[C@]2(C(=O)O[C@@H]3O[C@H](CO)[C@@H](O)[C@H](O)[C@H]3O)CC[C@]3(C)C(=CCC4[C@@]5(C)CC[C@H](OC6O[C@H](CO)[C@@H](O)[C@H](O[C@@H]7O[C@H](CO)[C@@H](O)[C@H](O)[C@H]7O)[C@H]6O)C(C)(C)C5CC[C@]43C)[C@@H]2C1 (stereo not given in full),x,n,x
C[C@@H]1CN([C@H](C)CO)C(=O)Cc2cc(NC(=O)Nc3ccc4c(c3)OCO4)ccc2O[C@H]1CN(C)Cc1ccccc1,n,n,n
CCc1ccccc1NC(=O)CSc1nnc(-c2ccccc2)n1C,n,x,n
Cn1nc(-c2ccc(OCC(=O)Nc3cccnc3)cc2)c2ccccc2c1=O,n,x,n
CCn1c(SCC(=O)O)nnc1-c1c[nH]c2ccccc12,n,x,n
O=C1C(=O)N(CCN2CCOCC2)C(c2ccncc2)C1C(=O)c1cc2ccccc2o1 (stereo not given),n,x,n
Cc1nn(CC(=O)Nc2cc(Cl)cc(Cl)c2)c(C)c1[N+](=O)[O-],u,x,n
O=C(CSc1nc2[nH]ncc2c(=O)n1-c1ccccc1)Nc1nsc(-c2ccccc2)n1,n,x,n
N#Cc1ccc(CSc2nc(-c3cccs3)c3c(c2C(=O)O)CCCC3)cc1,n,u,n
C[C@H](CO)N1C[C@H](C)[C@@H](CN(C)Cc2ccc(Oc3ccccc3)cc2)Oc2c(NC(=O)Nc3ccc4c(c3)OCO4)cccc2C1=O,n,n,n
C[C@@H]1CN([C@H](C)CO)C(=O)c2cc(NC(=O)Cc3ccccc3)ccc2O[C@H]1CN(C)Cc1ccc2c(c1)OCO2,n,x,n
C[C@@H]1CCCCO[C@@H](CN(C)Cc2ccc(C(F)(F)F)cc2)[C@@H](C)CN([C@H](C)CO)C(=O)c2cc(NS(=O)(=O)c3ccc(Cl)cc3)ccc2O1,111,n,n
Cc1ccc(S(=O)(=O)Nc2ccc3c(c2)C(=O)N([C@@H](C)CO)C[C@H](C)[C@@H](CN(C)Cc2ccc(C(=O)Nc4ccccc4N)cc2)O3)cc1,n,x,n
C[C@@H]1CN([C@@H](C)CO)C(=O)c2cccc(NC(=O)NC3CCCCC3)c2O[C@@H]1CN(C)C(=O)Nc1ccc(C(F)(F)F)cc1,94,n,n
COC(=O)c1cccc(NC(=O)CN(c2ccc(F)c(Cl)c2)S(C)(=O)=O)c1C,106,x,n
COc1ccc(S(=O)(=O)n2cc(-c3ccc(F)cc3)c(N)n2)c(OC)c1,n,x,n
CCOC(NC(=O)Nc1ccc(Br)cc1)(C(F)(F)F)C(F)(F)F,108.5,n,n
C[C@@H]1CCCCO[C@@H](CN(C)Cc2ccc(C(F)(F)F)cc2)[C@@H](C)CN([C@H](C)CO)C(=O)c2cc(NC(=O)c3ccncc3)ccc2O1,n,n,n
SMILES,NOMO-1 viab,Shh pathway inh,MITF inh
CC(C)=CCc1c(O)cc2oc3c(CC=C(C)C)c(O)c(O)c(CC=C(C)C)c3c(=O)c2c1O,x,103,x
C=C(C)[C@@H]1CC[C@]2(C(=O)O)CC[C@]3(C)[C@H](CCC4[C@@]5(C)CCC(=O)C(C)(C)C5C(O)C[C@]43C)C12 (stereo not given in full),104.2,n,n
C[C@H]1CN([C@@H](C)CO)C(=O)c2cc(NC(=O)Nc3ccc(C(F)(F)F)cc3)ccc2O[C@H]1CN(C)C(=O)Nc1ccc(F)cc1,n,n,n
COc1cc(O)c(Cc2ccccc2O)c(O)c1C(=O)CCc1ccccc1,114,n,n
C=C1C(=O)O[C@@H]2/C=C(/CO)CC/C=C(/C=O)C[C@@H](O)[C@@H]12,108.6,n,n
CNC(=S)N(Cc1ccncc1)C1CC(=O)N(c2ccc(OC)cc2)C1=O (stereo not given),n,x,n
O=C(CC1(O)C(=O)N(Cc2ccccc2)c2ccc(Br)cc21)c1ccccc1[N+](=O)[O-] (stereo not given),99.5,x,n
CCOc1ccc2ccccc2c1C(=O)NCc1cccnc1,n,x,n
C[C@@H]1CCCCO[C@@H](CN(C)Cc2ccc(C(=O)Nc3ccccc3N)cc2)[C@@H](C)CN([C@H](C)CO)C(=O)c2cc(NC(=O)c3ccccc3)ccc2O1,140.9,x,n
